Measurements published in the supplement of paper PMC10849652.
Targets with a hit are over-represented here; the source holds about 7,900 in all. About 0.6% of all pairs of compound and target were hits.

Each target was assayed with COC(=O)[C@H](CCSC)NC(=O)C1=C(C=C(C=C1)NC[C@H](CS)N)C2=CC=CC=C2 (assay: log2 fold change, soluble protein after heating vs DMSO (PISA); higher = thermal stabilisation; K562 cells, 10 uM, 30 min; active = over 0.2 and 3.5 SD of the protein, either way, in both replicates (recomputed)).
Procedure, shortened: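 K562 cells (2×10^6 cells/mL) were treated with 10 μM compound for 30 min, and aliquots were heated for 3 min over 48°C-58°C. Pooled aliquots were extracted in PBS with 0.5% NP-40 at 4°C, and the supernatant after 21,000xg for 90 min was measured by TMTpro 16plex LC-MS/MS with channel sums equalised. Reported thermal stability, relative to control samples and from duplicates, is a log2 fold change.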

Chain of UniProt O95772 (O95772 whole entry, looked up): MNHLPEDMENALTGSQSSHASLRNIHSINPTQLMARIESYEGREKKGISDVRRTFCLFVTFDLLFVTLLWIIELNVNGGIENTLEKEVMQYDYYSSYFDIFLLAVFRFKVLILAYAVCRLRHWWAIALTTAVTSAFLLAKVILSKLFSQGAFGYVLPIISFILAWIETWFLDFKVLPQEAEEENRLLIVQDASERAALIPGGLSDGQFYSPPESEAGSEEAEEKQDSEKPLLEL
Chain of UniProt Q96QD8 (Q96QD8 whole entry, looked up): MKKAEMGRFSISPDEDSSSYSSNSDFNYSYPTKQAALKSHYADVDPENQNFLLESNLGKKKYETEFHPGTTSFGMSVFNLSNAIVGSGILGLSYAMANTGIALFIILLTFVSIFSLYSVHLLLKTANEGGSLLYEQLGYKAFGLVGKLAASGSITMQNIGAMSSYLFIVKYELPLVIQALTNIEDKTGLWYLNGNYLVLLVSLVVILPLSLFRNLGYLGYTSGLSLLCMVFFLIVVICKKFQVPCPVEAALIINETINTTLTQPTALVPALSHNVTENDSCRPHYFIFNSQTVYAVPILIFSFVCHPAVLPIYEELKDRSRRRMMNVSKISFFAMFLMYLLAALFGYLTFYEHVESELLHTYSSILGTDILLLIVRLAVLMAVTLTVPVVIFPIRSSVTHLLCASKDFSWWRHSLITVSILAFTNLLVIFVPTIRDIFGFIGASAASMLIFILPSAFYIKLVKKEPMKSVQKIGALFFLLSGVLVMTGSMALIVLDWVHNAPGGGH
Chain of UniProt Q6ZRS2 (Q6ZRS2 whole entry, looked up): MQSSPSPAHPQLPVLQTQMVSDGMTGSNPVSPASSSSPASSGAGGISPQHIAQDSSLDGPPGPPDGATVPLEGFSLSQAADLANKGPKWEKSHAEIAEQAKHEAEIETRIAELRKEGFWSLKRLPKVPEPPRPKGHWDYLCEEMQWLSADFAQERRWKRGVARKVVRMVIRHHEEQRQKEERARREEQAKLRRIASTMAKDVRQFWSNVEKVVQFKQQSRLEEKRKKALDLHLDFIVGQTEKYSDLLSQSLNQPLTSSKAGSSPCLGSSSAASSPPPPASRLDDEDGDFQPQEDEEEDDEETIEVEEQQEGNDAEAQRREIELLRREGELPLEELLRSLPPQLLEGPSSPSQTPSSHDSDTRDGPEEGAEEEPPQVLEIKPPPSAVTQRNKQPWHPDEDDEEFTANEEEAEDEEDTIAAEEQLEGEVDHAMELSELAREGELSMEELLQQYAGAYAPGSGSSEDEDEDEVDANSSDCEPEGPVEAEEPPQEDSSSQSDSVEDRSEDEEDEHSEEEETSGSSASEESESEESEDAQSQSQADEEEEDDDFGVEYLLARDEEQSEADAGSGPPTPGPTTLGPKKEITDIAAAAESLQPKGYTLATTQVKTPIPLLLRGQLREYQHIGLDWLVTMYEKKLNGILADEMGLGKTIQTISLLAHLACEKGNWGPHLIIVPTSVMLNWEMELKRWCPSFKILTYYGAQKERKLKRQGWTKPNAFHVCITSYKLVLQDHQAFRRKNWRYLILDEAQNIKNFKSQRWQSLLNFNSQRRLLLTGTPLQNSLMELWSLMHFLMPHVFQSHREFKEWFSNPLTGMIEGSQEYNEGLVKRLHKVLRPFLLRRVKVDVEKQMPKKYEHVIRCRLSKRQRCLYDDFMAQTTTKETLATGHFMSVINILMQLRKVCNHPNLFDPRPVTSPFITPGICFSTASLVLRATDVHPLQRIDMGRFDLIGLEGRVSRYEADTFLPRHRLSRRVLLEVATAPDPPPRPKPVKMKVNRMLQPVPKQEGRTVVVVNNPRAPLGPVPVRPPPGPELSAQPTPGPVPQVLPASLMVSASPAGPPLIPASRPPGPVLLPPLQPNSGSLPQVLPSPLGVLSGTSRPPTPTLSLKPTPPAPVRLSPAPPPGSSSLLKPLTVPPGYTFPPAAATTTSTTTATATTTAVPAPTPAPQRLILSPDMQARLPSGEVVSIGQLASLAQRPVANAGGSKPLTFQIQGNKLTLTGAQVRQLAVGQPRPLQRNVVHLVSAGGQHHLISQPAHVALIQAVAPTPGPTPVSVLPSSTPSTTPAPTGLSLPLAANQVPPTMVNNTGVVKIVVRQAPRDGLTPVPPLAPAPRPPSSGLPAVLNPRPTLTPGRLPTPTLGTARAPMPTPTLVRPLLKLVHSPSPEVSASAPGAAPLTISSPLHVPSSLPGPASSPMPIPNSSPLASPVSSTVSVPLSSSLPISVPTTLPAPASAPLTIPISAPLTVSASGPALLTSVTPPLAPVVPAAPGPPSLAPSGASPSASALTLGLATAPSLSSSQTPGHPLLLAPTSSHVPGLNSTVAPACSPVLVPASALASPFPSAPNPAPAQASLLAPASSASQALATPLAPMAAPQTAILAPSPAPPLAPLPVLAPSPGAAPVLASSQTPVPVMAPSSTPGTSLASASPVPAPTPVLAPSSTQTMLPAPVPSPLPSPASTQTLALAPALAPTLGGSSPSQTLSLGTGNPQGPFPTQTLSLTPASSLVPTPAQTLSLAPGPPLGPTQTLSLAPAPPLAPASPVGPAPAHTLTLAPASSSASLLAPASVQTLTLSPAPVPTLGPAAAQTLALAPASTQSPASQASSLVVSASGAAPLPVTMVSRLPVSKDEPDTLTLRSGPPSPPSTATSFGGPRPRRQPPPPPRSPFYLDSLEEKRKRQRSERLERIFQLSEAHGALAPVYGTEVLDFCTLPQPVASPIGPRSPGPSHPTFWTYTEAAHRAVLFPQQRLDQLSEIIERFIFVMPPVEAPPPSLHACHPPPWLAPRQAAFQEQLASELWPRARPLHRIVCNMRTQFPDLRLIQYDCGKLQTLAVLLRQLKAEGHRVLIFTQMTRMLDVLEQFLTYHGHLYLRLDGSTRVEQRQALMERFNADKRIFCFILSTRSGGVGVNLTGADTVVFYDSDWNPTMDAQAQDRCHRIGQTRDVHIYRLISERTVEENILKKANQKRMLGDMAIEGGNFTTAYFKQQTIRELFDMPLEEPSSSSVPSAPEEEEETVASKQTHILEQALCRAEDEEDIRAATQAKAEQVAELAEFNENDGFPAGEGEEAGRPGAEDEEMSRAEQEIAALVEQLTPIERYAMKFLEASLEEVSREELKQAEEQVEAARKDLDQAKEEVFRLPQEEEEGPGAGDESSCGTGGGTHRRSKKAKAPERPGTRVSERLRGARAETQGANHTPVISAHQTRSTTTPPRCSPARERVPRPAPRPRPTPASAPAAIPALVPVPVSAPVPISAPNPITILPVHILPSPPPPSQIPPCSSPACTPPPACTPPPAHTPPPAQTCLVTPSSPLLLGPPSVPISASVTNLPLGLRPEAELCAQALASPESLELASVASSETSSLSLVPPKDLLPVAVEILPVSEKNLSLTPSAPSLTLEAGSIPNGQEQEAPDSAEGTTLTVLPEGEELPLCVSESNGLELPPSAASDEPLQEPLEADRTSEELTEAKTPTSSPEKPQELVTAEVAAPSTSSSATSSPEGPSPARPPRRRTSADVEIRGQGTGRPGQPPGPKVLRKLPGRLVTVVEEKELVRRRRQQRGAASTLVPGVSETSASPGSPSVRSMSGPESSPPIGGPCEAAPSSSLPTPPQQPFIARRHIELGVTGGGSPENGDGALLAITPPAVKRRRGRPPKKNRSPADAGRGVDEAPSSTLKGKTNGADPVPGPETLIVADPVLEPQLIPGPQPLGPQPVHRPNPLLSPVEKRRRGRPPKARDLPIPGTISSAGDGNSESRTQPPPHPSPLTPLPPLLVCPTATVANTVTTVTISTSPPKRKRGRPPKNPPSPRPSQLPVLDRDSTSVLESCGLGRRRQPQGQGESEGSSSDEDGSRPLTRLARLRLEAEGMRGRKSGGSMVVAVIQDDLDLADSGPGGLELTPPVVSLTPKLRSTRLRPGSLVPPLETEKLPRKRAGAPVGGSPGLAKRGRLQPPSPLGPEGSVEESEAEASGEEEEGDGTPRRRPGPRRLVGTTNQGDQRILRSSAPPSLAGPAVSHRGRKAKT
Chain of UniProt Q9Y5X3 (Q9Y5X3 whole entry, looked up): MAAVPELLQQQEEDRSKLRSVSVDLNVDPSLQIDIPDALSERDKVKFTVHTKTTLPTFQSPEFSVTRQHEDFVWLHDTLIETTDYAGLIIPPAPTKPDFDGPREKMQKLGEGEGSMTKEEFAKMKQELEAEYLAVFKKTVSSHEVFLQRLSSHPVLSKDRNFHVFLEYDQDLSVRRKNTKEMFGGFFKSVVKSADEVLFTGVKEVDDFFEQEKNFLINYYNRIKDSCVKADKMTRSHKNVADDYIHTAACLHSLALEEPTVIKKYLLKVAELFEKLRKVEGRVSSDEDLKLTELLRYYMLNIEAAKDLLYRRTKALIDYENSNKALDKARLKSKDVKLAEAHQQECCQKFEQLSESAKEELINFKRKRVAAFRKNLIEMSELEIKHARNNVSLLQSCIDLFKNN
Chain of UniProt Q9BW92 (Q9BW92 whole entry, looked up): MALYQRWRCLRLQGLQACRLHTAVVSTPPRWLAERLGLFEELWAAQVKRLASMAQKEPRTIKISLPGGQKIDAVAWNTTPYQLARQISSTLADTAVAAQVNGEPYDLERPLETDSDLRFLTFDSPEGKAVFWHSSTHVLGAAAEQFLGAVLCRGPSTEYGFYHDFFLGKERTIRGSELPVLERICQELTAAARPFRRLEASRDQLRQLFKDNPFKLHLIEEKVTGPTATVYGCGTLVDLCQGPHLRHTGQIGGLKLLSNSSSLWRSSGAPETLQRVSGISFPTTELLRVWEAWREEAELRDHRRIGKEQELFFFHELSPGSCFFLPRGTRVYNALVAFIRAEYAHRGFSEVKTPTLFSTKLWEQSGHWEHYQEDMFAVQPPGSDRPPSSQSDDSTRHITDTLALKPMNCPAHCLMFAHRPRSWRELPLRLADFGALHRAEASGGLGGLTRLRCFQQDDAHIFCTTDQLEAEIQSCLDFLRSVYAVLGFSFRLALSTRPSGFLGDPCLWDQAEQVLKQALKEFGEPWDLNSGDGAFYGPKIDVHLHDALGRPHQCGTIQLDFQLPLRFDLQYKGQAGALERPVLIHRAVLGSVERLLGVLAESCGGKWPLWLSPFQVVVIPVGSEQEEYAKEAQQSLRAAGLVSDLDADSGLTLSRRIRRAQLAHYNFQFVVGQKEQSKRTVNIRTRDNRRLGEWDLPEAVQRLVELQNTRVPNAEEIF

log2 fold change, inactive:
SP100 isoform 4 (UniProt P23497) 0.095
STARD3NL (UniProt O95772) -0.046
SNX5 (UniProt Q9Y5X3) 0.006
TMBIM6 isoform 2 (UniProt P55061) 0.039
TARS2 (UniProt Q9BW92) 0.039
SPTBN1 (UniProt Q01082) -0.057
SLC35A1 (UniProt P78382) -0.211
SLC38A2 (UniProt Q96QD8) -0.024
SUN1 isoform 9 (UniProt O94901) -0.029
SRCAP (UniProt Q6ZRS2) -0.015
TBP (UniProt P20226) -0.071
